“And” between values parts separate entries of the source, which are not always exact repeats. Equal entries are not always repeated. This is part of a sample that, as a whole, favours compounds with a hit. Of some 83,000 tested, about 20% had one in any assay.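 For each line, cells grew in 96-well plates with the test compound present at a single concentration for 48 hours.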 The source made the active and inactive calls. The calls were made as follows: active = growth percent below 10; inactive = the rest.
Tested on: MDA-MB-468 breast
Test: NCI-60 one-dose screen, 48 h (100 = growth as untreated, 0 = no growth, -100 = all killed)
Conditions: 10 µM unless noted

Structure (SMILES): O=C(Nc1cccc2c1C(=O)c1cccc(NC(=O)c3ccc(C(=O)Nc4cccc5c4C(=O)c4cccc(NC(=O)c6ccccc6)c4C5=O)cc3)c1C2=O)c1ccccc1
- growth: 91.3% (inactive)

Structure (SMILES): CC(C)(c1ccc(OCC(O)CNCc2ccco2)cc1)c1ccc(OCC(O)CNCc2ccco2)cc1 (stereo not drawn)
- growth: 98.1% (inactive)

Structure (SMILES): COc1cc(CCn2nnc3c(Nc4ccc(N5CCOCC5)cc4)ncnc32)cc(OC)c1
- growth: 80.6% (inactive)

Structure (SMILES): CCOC(=O)c1sc2ncc(-c3ccc(C)cc3)n2c1C
- growth: 102% (inactive)

Structure (SMILES): O=C(Nc1ccc(-n2cc(-c3ccncc3)c(-c3ccc(O)c(Cl)c3)n2)cc1)Nc1ccc(Cl)c(C(F)(F)F)c1
- growth: -6.63% (active)

Structure (SMILES): CC(C)=CCc1cc(O)cc2c1OC(C=C(C)C)C1=C2C(=O)C2=C(C1=O)S(=O)(=O)CCN2 (stereo not drawn)
- growth: -31.2% (active)

Structure (SMILES): Cn1c(=O)c2[nH]c(C(O)c3ccc(Cl)cc3)nc2n(C)c1=O (stereo not drawn)
- growth: 96.7% (inactive)

Structure (SMILES): C=CCNCCC#N
- growth: 98.1% (inactive)

Structure (SMILES): C=C1C(=O)O[C@H]2[C@H]1CC/C(CNS(=O)(=O)c1ccc3ccccc3c1)=C\CC[C@@]1(C)O[C@@H]21
- growth: -54% (active)

Structure (SMILES): CC(C)(C)CC(N)=O
- growth: 101% (inactive)

Structure (SMILES): Cc1cc2nc(CN)[nH]c2cc1C
- growth: 103% (inactive)

Structure (SMILES): COc1cc(CO)cc2cc3ccccc3nc12
- growth: 40.8% (inactive)

Structure (SMILES): CC(=O)Nc1nc(C)c(C(=O)N/N=C/N2CCOCC2)s1
- growth: 116% (inactive)

Structure (SMILES): O=c1c2cc(F)ccc2sc2c(N3CCCCC3)nc3ccccc3c12
- growth: 95.6% (inactive)

Structure (SMILES): CN1CCN(C2CCN(C(=O)Nc3cc(Oc4ccc(NC(=O)C5(C(=O)Nc6ccc(F)cc6)CC5)c(F)c4)ccn3)CC2)CC1
- growth: -70.7% (active) and 96.6% (inactive)

Structure (SMILES): O=C(O)CCCCCCCCCCCCCCC(=O)O
- growth: 95.6% (inactive)

Structure (SMILES): C=CCCCCCCCCC(=O)OC(C)C
- growth: 97.5% (inactive)

Structure (SMILES): CC1=C(O)C(=O)C(c2c(C)cc(C)c(Br)c2C)=C(O)C1=O
- growth: 85.8% (inactive)

Structure (SMILES): CCOC(=O)C1=CN(C)C=C(C(=O)OCC)C1c1cc(Br)c(OCC)c(OC)c1
- growth: 62.1% (inactive)

Structure (SMILES): Clc1cccc(Cl)c1Cn1c(-c2cncs2)nc2ccccc21
- growth: 52.6% (inactive)

Structure (SMILES): COc1ccc2c(c1)C(CC(=O)NN)CCC2 (stereo not drawn)
- growth: 102% (inactive)

Structure (SMILES): CCc1ccc(C2=C(O)C(=O)C(c3ccc(CC)cc3)=C(O)C2=O)cc1
- growth: -2.72% (active)

Structure (SMILES): COc1cc(C(=O)/C=C/c2cn(-c3ccccc3)nc2-c2cccc(Nc3ccnc4cc(Cl)ccc34)c2)cc(OC)c1OC
- growth: 71.7% (inactive)

Structure (SMILES): Oc1cc(O)c2c(=S)cc(-c3ccc(Cl)cc3)oc2c1
- growth: -6.34% (active)

Structure (SMILES): CCC(=O)Oc1ccc(/C(=C(\C)c2ccccc2)c2ccc(OCCN3CCCCC3)cc2)cc1
- growth: 70.3% (inactive)

Structure (SMILES): NNC(=O)c1ccccc1N
- growth: 94.8% (inactive)

Structure (SMILES): O=C(CN1CCN(c2cc(=O)n(-c3ccccc3)c3ccccc23)CC1)Nc1ccc(F)cc1
- growth: 9.45% (active)

Structure (SMILES): Oc1ccc2ccccc2c1N=Nc1nccs1
- growth: -48.6% (active)

Structure (SMILES): NC(=O)c1ccccc1NC(=O)c1ccccc1Cl
- growth: 125% (inactive)

Structure (SMILES): CN1C(=O)N(c2ccccc2)C2N=C(N/N=C/c3ccccc3)SC21 (stereo not drawn)
- growth: -11.5% (active)

Structure (SMILES): CCCC(=O)NC(c1ccc(N(CC)CC)cc1)c1cc(C)c2cccnc2c1O (stereo not drawn)
- growth: -16.1% (active)

Structure (SMILES): CCCCc1n(Cc2ccc3ccccc3c2)cc[n+]1Cc1ccc2ccccc2c1
- growth: -55.2% (active)

Structure (SMILES): CC(=O)O[C@H]1[C@H](CC#CC#CC[C@@H]2C[C@]3(C)[C@H]4CC=C5[C@H]6[C@@H](C)[C@H](C)CC[C@]6(C(=O)NCCCCCCCCN)CC[C@@]5(C)[C@]4(C)CC[C@H]3C(C)(C)[C@H]2OC(C)=O)C[C@]2(C)[C@H]3CC=C4[C@H]5[C@@H](C)[C@H](C)CC[C@]5(C(=O)NCCCCCCCCN)CC[C@@]4(C)[C@]3(C)CC[C@H]2C1(C)C
- growth: 73.5% (inactive)

Structure (SMILES): CC(=O)c1cc(C(=O)c2ccc(Br)cc2)n2cc(C)cc(C)c12
- growth: 89.3% (inactive)

Structure (SMILES): COc1ccc(-c2nn(Cc3ccccc3)c3c2-c2oncc2CC3)cc1OC
- growth: 99.9% (inactive)

Structure (SMILES): COC1OCC(OS(=O)(=O)c2ccc(C)cc2)C(OC(=O)c2ccccc2)C1OC(=O)c1ccccc1 (stereo not drawn)
- growth: 13% (inactive)

Structure (SMILES): N#C/C(=C\c1ccc(C#N)cc1)C(=O)c1ccccc1
- growth: 95.7% (inactive)

Structure (SMILES): Cc1[nH]nc(C(N)=O)c1[N+](=O)[O-]
- growth: 85.5% (inactive)

Structure (SMILES): Cc1ccc2c(c1)C(C)Cc1c(ncnc1-n1cnc3ccccc31)N2C (stereo not drawn)
- growth: 30.8% (inactive)

Structure (SMILES): Cc1cccc(N2CCN(C(=S)c3ccc4c(c3)OCO4)CC2)c1
- growth: -37.6% (active)

Structure (SMILES): CCCCCCCCCCCCCCCC[N+]1(C)CCOCC1
- growth: -50.9% (active)

Structure (SMILES): CC1(O)OC(COc2ccc(Cl)cc2)COC1O (stereo not drawn)
- growth: 105% (inactive)

Structure (SMILES): CS(=O)(=O)c1ccc(-c2nc3ccccn3c2C=Nc2ccc(Cl)cc2)cc1
- growth: 98.1% (inactive)

Structure (SMILES): C=C(C)[C@@H]1CC[C@]2(COC(=O)c3cccnc3)CC[C@]3(C)[C@H](CC[C@@H]4[C@@]5(C)CCCN(C(=O)c6cccnc6)C(C)(C)[C@@H]5CC[C@]43C)[C@@H]12
- growth: 23.3% (inactive)

Structure (SMILES): COc1ccccc1S(=O)Nc1ccccc1 (stereo not drawn)
- growth: 97.2% (inactive)

Structure (SMILES): CCOC(=O)CNN
- growth: 95.7% (inactive)

Structure (SMILES): COc1ccc(-c2ccc(-c3ccc(C(=N)N)nc3)s2)cc1
- growth: -69.9% (active)

Structure (SMILES): CCOC(=O)c1cc(C#N)n2ccc3ccccc3c12
- growth: 98.4% (inactive)

Structure (SMILES): CCN(CC)CCCCCNc1cc(OC(=O)c2ccc(Cl)cc2)cc2cccnc12
- growth: 71.6% (inactive)

Structure (SMILES): Cc1cc(O)c(=O)cc2c1C[C@H]1CC(C)(C)/C=C/C[C@]3(C)Oc4cc(=O)c(O)cc(C)c4C[C@H]3C[C@H](O)[C@@]1(C)O2
- growth: -16.7% (active) and -22.9% (active)

Structure (SMILES): COc1ccc(NC(=O)CSc2nc3ccc(Cl)cc3c(=O)n2-c2ccccc2C(F)(F)F)c(OC)c1OC
- growth: 79.6% (inactive)

Structure (SMILES): CN1CCN(C(=O)c2ccc(NC(=O)Nc3ccc(-c4nc(N5CCOCC5)c5cccn5n4)cc3)cc2)CC1
- growth: -60.7% (active)

Structure (SMILES): Cc1ccc2cc3c(N)c4c(C)ccc(C)c4nc3nc2c1
- growth: 29.9% (inactive)

Structure (SMILES): CCOC(=O)c1cnn(CC(C)O)c1NC(=O)NCc1cccc(F)c1 (stereo not drawn)
- growth: 105% (inactive)

Structure (SMILES): CN1CCN(c2ccc(Nc3nc(NCCCNS(=O)(=O)c4cccc5ccccc45)c4sccc4n3)cc2)CC1
- growth: -70.5% (active)

Structure (SMILES): CSCCC1NC(=O)C(C(C)=Nc2ccccc2)=C1O (stereo not drawn)
- growth: 109% (inactive)

Structure (SMILES): CCOc1ccccc1CN1CCc2nc3cc(C(C)(C)C)[nH]n3c(=O)c2C1
- growth: 105% (inactive)

Structure (SMILES): C#Cc1ccc(-n2c(/C=C/c3ccc4ccccc4n3)nc3ncccc3c2=O)cc1
- growth: -68.1% (active)

Structure (SMILES): Cc1ccc2c(n1)C(=O)C(Cl)=C(Nc1ccc(C(F)(F)F)cc1)C2=O
- growth: -48.5% (active)

Structure (SMILES): CCn1nc(C#Cc2c(C)ccc3c(Nc4ccc(Cl)cc4)nccc23)c2c(N)ncnc21
- growth: 27.1% (inactive)

Structure (SMILES): NC(N)=N/N=C/c1ccc(Br)cc1
- growth: 8.33% (active)

Structure (SMILES): Oc1ccccc1/C=N/Nc1nc2ccccc2s1
- growth: 21.5% (inactive)

Structure (SMILES): CC(C)(C)NCCC(O)c1cc(C(F)(F)F)nc2c(C(F)(F)F)cccc12 (stereo not drawn)
- growth: 70.9% (inactive)

Structure (SMILES): CC1(C)OC2C(COC(c3ccccc3)(c3ccccc3)c3ccccc3)OC(c3c[nH]c4c(N)ncnc34)C2O1 (stereo not drawn)
- growth: 30% (inactive)

Structure (SMILES): Cc1ccc(NSc2ccccc2[N+](=O)[O-])cc1
- growth: 17.6% (inactive)

Structure (SMILES): O=C(N(c1ccccc1)c1ccccc1)n1ccc2nc(Cl)nc(Cl)c21
- growth: -0.952% (active)

Structure (SMILES): O=P(O)(O)OCC1OC(n2cnc3c(NCc4ccco4)ncnc32)C(O)C1O (stereo not drawn)
- growth: -67% (active)

Structure (SMILES): CCN1/C(=C/C=C/c2n(-c3ccccc3)c3ccc(-c4nc5ccccc5s4)cc3[n+]2CC)N(c2ccccc2)c2ccc(-c3nc4ccccc4s3)cc21
- growth: 8.94% (active)

Structure (SMILES): Cc1cc2cc3cc(C)c(N(C)C)cc3nc2cc1N(C)C
- growth: 23.9% (inactive)

Structure (SMILES): CCOc1ccc(NC(=O)Nc2cc(C(C)C)ccc2C)cc1
- growth: 114% (inactive)

Structure (SMILES): CNC(=O)c1cc(Oc2ccc3c(c2)sc2nc(-c4ccc(NC(=O)[C@@H](NC(=O)OC)C(C)C)cc4)cn23)ccn1
- growth: 28.4% (inactive)

Structure (SMILES): COc1cc2cc(Oc3ccc(NC(=O)Nc4cc(C(F)(F)F)cc(C(F)(F)F)c4)cc3)c(C)nc2cc1OCCN1CCOCC1
- growth: -12% (active)

Structure (SMILES): O=C1c2ccccc2C(=Cc2ccccc2)c2ccccc21
- growth: -7.09% (active)

Structure (SMILES): Cc1ccc([P+](Cc2ccccc2)(c2ccccc2)c2ccccc2)cc1
- growth: -13.5% (active)

Structure (SMILES): CCOC(=O)/C(C#N)=C(/CC)OCC
- growth: 113% (inactive)

Structure (SMILES): O=C(CC(=O)C(F)(F)C(F)(F)C(F)(F)F)c1cc2ccccc2o1
- growth: 112% (inactive)

Structure (SMILES): COc1c(N2CC3CCCNC3C2)c(F)cc2c(=O)c(C(=O)N/N=C/c3ccc(F)cc3)cn(C3CC3)c12 (stereo not drawn)
- growth: 84.4% (inactive)

Structure (SMILES): CCOC(=O)c1cc(C#N)n2ncc3ccccc3c12
- growth: 87.9% (inactive)

Structure (SMILES): COc1cc(-c2csc(NC(=O)c3cc(C(F)(F)F)cc(C(F)(F)F)c3)n2)cc(OC)c1OC
- growth: 6.71% (active)

Structure (SMILES): O=C1/C=C/[C@@H](O)[C@@H]2C[C@@H](O)C[C@H]2/C=C/CCC[C@H](CCc2ccc(NC(=S)Nc3ccc4c(c3)C(=O)OC43c4ccc(O)cc4Oc4cc(O)ccc43)cc2)O1
- growth: -17.5% (active)

Structure (SMILES): CC(C)(C)n1cc(-c2ccnc(NCCCNS(=O)(=O)c3ccc(C(F)(F)F)cc3)c2)c(-c2cccc(F)c2)n1
- growth: 98.6% (inactive)

Structure (SMILES): CNS(=O)(=O)Oc1ccc(-c2sc3cc(OS(=O)(=O)NC)ccc3c2C(=O)c2ccc(OCCN3CCCCC3)cc2)cc1
- growth: 63.1% (inactive)

Structure (SMILES): CCOC(=O)/C(=C/c1ccccc1)C(=O)c1ccccc1
- growth: 85.6% (inactive)

— PubChem BioAssay (NCI)
